# Compounds with a hit are over-represented: about 1.6% of the library has one in this group of screens.
# KCNQ2 block – KCNQ2 (rat) channel inhibition; O88943; CHO-K1 KCNQ2, FluxOR thallium flux, 20 min; active compounds read low; B-score at 10 µM; 310,000 tested, 1.1% active;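 active means fluorescence ratio B-score at most minus 3 library SDs, with starting brightness B-score within 2 library SDs, cut at about -5.5 in these data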
# KCNQ2 enhance – potentiators of rat KCNQ2 potassium channel. O88943. CHO-K1 KCNQ2, FluxOR thallium flux fluorescence; active compounds read high. B-score at 10 µM. 310,000 tested, 0.54% active. AID 2239;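 active means fluorescence ratio B-score at least 3 SD of library B-scores, with initial fluorescence B-score within 3 of them, cut at about 5.3 in these data; same plate scores as AID 2156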;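 further: B-score of peak minus minimum over baseline fluorescence ratio after K+ and Tl+ stimulus; positive B-score means potentiation of KCNQ2 with more thallium influx and brighter signal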
# Kir21 conf inh – confirmation of mouse Kir2.1 potassium channel inhibitors | shares compounds with KCNQ2 enhance | Kir2.1-expressing cells, FluxOR thallium flux fluorescence; active compounds read low | Tl flux remaining, % of negative control (active compounds read low), % at 10 µM | 2,300 tested, 41% active;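 active means Primary-screen hit whose thallium flux fell at least 3 control SD below untreated wells in both duplicates, with normal baseline fluorescence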
# HEK293 ctr – alters thallium flux in parental HEK293 cells, Kir2.1 counter-screen; shares compounds with KCNQ2 enhance; FluxOR thallium flux fluorescence; 0% = unstimulated blank wells; FluxOR signal as % of negative control (100 = no effect), % at 10 µM; 2,300 tested, 19% active; AID 2105;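 active means dye signal at least 3 control SD above or below untreated wells in both duplicates, raw fluorescence within 3, either direction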;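 further: percent is based on the flux ratio of peak minus minimum fluorescence over baseline F0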
# CHO-K1 Tl ctr – parental CHO-K1 activity in KCNQ2 potentiator counter-screen; shares compounds with KCNQ2 enhance; parental CHO-K1 cells, FluxOR thallium flux fluorescence; zero = vehicle mean+3SD, 100% = vehicle-minus-blank window; activity increase over 3SD of controls, % at 10 µM; 1,200 tested, 43% active; AID 2282;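 active means signal rise of at least 3 SD above the untreated control mean, in both duplicate wells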;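 further: counter screen of KCNQ2 potentiator hits so any rise reflects channel-independent effects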
# KCNQ1 sel pot – human KCNQ1 counter-target activity of KCNQ2 potentiators; shares compounds with KCNQ2 enhance; CHO KCNQ1 stable, FluxOR thallium flux fluorescence; beyond 3SD, as % of vehicle-control signal; activation over 3SD threshold, % at 10 µM; 1,200 tested, 28% active;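 active means fluorescence ratio rise of at least 3 SD of vehicle wells above their mean, in both replicate wells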
# Target sequence (P51787 whole entry, looked up): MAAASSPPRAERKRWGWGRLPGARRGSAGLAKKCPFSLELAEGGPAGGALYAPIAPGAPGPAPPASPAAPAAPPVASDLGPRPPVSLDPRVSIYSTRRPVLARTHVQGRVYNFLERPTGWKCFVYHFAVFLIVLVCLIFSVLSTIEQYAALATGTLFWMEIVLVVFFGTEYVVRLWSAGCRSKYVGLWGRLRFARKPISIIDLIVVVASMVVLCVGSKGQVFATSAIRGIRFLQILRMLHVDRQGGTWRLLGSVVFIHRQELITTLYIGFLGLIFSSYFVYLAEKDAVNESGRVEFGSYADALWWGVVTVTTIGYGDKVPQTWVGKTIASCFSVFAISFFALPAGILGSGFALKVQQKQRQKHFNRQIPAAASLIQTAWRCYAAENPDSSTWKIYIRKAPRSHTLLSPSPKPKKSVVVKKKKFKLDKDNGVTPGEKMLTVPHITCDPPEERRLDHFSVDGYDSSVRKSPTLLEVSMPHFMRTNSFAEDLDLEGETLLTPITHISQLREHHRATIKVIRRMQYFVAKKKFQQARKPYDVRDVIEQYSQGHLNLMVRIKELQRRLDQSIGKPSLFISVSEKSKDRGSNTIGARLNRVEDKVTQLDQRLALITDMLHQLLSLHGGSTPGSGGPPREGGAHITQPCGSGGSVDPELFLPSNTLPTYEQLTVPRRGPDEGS
# KCNQ2 pot conf – confirmation of rat KCNQ2 potassium channel potentiators; potentiation, less the hit threshold, % at 10 µM; 1,200 tested, 68% active; AID 2287; shares compounds with KCNQ2 enhance; CHO-KCNQ2 cells, FluxOR thallium flux fluorescence;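 active means fluorescence ratio rising 3 SD or more over the vehicle control mean in both replicates, plus primary screen hit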;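 further: peak minus minimum thallium fluorescence divided by baseline after K/Tl stimulus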
# Kir2-1 sel – selectivity of KCNQ2 potentiators: effect on mouse Kir2.1; shares compounds with KCNQ2 enhance; HEK293 Kir2.1, FluxOR thallium flux fluorescence; activity over 3SD threshold, % at 10 µM; 1,200 tested, 2% active; AID 2345;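 active means fluorescence ratio rise of at least 3 SD above the vehicle-control mean, seen in both replicates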
# KCNQ2 W236L MoA – rat KCNQ2 W236L mutant potentiation by KCNQ2 potentiators; CHO KCNQ2-W236L, automated patch clamp current; current increase over 3SD of negative controls (%), active compounds read high, % at 25 µM; 940 tested, 10% active; shares compounds with KCNQ2 enhance;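 active means current increase at least 3 SD of the untreated controls above them in both duplicate recordings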
# A number is an active result; 0 = inactive; - = not tested or not shown.
SMILES,KCNQ2 block,KCNQ2 enhance,Kir21 conf inh,HEK293 ctr,others
S=C(NCC1CCCO1)N1CCN(c2nc(-c3ccc(Cl)cc3)cs2)CC1 (stereo not given),0,-,0,0,
CC1CCCCN1C(=O)CCS(=O)(=O)c1cccc2nonc12 (stereo not given),0,-,-,-,
Cc1cc(C(=O)Nc2ccccc2C)c2ccccc2n1,0,-,-,-,
OCC(O)/C=N/Nc1nc(N2CCCCC2)nc(N2CCCCC2)n1 (stereo not given),0,-,-,-,
CCN1C(=O)C2CCCCN2c2ccc(C(=O)NCCOC)cc21 (stereo not given),0,-,-,-,
CCN(CC)S(=O)(=O)c1cc(NC(=O)c2cc([N+](=O)[O-])ccc2N2CCOCC2)ccc1C,0,-,-,-,
Clc1ccc(OCCCNCc2ccccc2)c(Br)c1,0,-,9.5%,74.0%,
CCOc1ccc(-c2cc(N3C(=O)Nc4ccccc4N3O)n[nH]2)cc1,0,0,-,-,
O=C(CN(CC1CCCO1)C(=O)CNS(=O)(=O)c1ccc(F)cc1)NC1CCCCC1 (stereo not given),0,-,-,-,
Brc1ccc(C2=Nn3cnnc3SC2)cc1,0,0,-,-,
COc1ccc(C(=O)CCN2CCN(c3ccc(OC)cc3)CC2)cc1,0,-,-,-,
COc1ccc(S(=O)(=O)Nc2ccc(F)cc2F)cc1C(=O)N1CCOCC1,0,0,-,-,
CN(C)Cc1c(O)ccc2ccccc12,0,-,-,-,
Cc1cc(NC(=O)CSCC(=O)Nc2cccc(S(=O)(=O)N3CCCCCC3)c2)no1,0,-,-,-,
CC(C)Nc1ccc(Nc2ccnc3cc4ccccc4cc23)cc1,0,-,-,-,
O=C(COC(=O)C1(c2ccccc2F)CCCC1)NCc1cccs1,0,-,73%,0,
COc1ccc(NC(=O)CSc2nccn2Cc2ccco2)cc1OC,0,-,-,-,
COc1ccc(N(CC(=O)N2CCc3ccccc3C2)S(=O)(=O)c2ccccc2)cc1,0,-,-,-,
CCOc1ccc(NC(=O)c2sc3nc(C)nc(N4CCOCC4)c3c2C)cc1,0,-,-,-,
CCCN(CCC)C(=S)NC(=O)c1ccc(-c2ccccc2)cc1,0,14,0,340%,CHO-K1 Tl ctr=26;KCNQ1 sel pot=3.5;KCNQ2 pot conf=38;Kir2-1 sel=0;KCNQ2 W236L MoA=0
Cc1cccc(C(=O)N2CC(=O)Nc3ccc(F)cc3C2c2ccc(F)cc2)c1 (stereo not given),0,-,-,-,
CC#CC(=O)N1CCCC(Cc2cccc(OC)c2)(C(=O)OCC)C1 (stereo not given),0,-,-,-,
Cc1ccc(N=C(NO)c2cnccc2C(F)(F)F)c(C)c1,0,7.4,0,0,CHO-K1 Tl ctr=0;KCNQ1 sel pot=0;KCNQ2 pot conf=0;Kir2-1 sel=0
COC(=O)c1sc(NC(=O)C2c3ccccc3Oc3ccccc32)c(C(=O)OC)c1C,0,-,-,-,
Clc1ccc(CSC2=NCCCN2)cc1Cl,0,0,-,-,
SMILES,KCNQ2 block,KCNQ2 enhance,Kir21 conf inh,HEK293 ctr,others
CCOC(=O)c1c(-c2ccccc2)oc2ccc(OCC(O)CN(C)C)cc12 (stereo not given),-5.56,0,0,0,
Cc1cc(C)c2nc(N(CCCN(C)C)C(=O)c3ccc4c(c3)OCCO4)sc2c1,-5.83,0,50.5%,0,
CCn1c(Sc2ccc(N)cc2Cl)nc2ccccc21,0,-,75.5%,0,
O=S(=O)(CCC1CCCCN1)c1ccccc1 (stereo not given),0,-,-,-,
COc1ccc(C)cc1NC(=O)NNC(=O)C1CCC(C(C)(C)C)CC1 (stereo not given),0,10.7,0,0,CHO-K1 Tl ctr=0;KCNQ1 sel pot=0;KCNQ2 pot conf=31.4;Kir2-1 sel=0;KCNQ2 W236L MoA=0
COc1ccc(CNCCC(c2ccc(OC)cc2)c2ccccc2OC)cc1 (stereo not given),0,-,38.5%,0,
O=C(CC1CCCC1)N1CCCC(Nc2ccc(F)cc2)C1 (stereo not given),0,0,-,-,
C/C(=N\NC(=O)Cc1ccc(Cl)cc1)c1cccnc1,0,-,-,-,
N#CCC(=O)Nc1ccc(C(=O)NCc2ccccn2)cc1,0,0,-,-,

# Assay outcomes as filed in PubChem.
